# Measurements taken from PubChem BioAssay AID493185 (National Center for Advancing Translational Sciences (NCATS), 2011).
# Values without a mark were called inactive. Activity calls are given as the source filed them. Calls come from the whole dose curve; as a rule, active = well fitted activation curve with a large enough effect; inconclusive = small, poorly fitted or top-dose-only effect; inactive = no such curve, though single readings can be large or run the other way.
# Assay: Counterscreen for Identifying a Potential Treatment of Ataxia-Telangiectasia: Hit Validation; for activation: 0% is about no effect
# Conditions: cell-free AlphaLISA/AlphaScreen artifact counterscreen, PBS only, no cells; series mostly up to 76.9 µM; activation: at the top concentration
# Outline: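 Without cells, compounds at up to 76.7 uM final were combined with premixed anti-pKAP1/anti-KAP1 AlphaLISA bead reagents, protease inhibitors and lysis buffer; signal read after 6 hr at 25C to flag assay-platform artifacts.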
# Potency is the fitted concentration of half-maximal effect.
SMILES,activation [%],Potency
Cc1ccc(C)c(-c2csc(Nc3ncccn3)n2)c1,0,
Cn1c(=O)[nH]c(=O)c2[nH]c(N(Cc3ccccc3)Cc3ccccc3)nc21,-27,
N#C/C(=C/c1ccc(F)cc1)C(N)=S,3.28,
Cc1cc2nc3ccc(=[N+](C)C)cc-3sc2cc1N,,26 µM (active)
O=C(COc1ccccc1Cl)NCCCNC(=O)c1cnccn1,-27.7,
Cc1ccccc1S(=O)(=O)Oc1ccc2ccc(O)cc2c1,-9.84,
Cc1ccc(C2(C)NC(=O)N(CC(=O)Nc3ccccc3N3CCCC3)C2=O)cc1 (centres undefined),-10.7,
O=C(Nc1ccc(N2CCCC2)cc1)c1ccc(Cl)cc1Cl,-6.77,
O=C(N/N=C/c1ccncc1)c1ccc(COc2cccc3cccnc23)cc1,18,
COc1ccccc1N1CN(CCc2ccccc2)CNC1=S,-36.2,
Cc1oc2ccc(OCc3ccc(Br)cc3)cc2c1C(=O)O,1.5,
O=C1C(Cl)=C(Nc2ccc3cn[nH]c3c2)C(=O)c2ccccc21,-29.2,
CCOc1ccc(C(=O)NC(=S)Nc2cccnc2)cc1[N+](=O)[O-],-6.15,
COc1cc(C(=O)NCCC(=O)NCCCN2CCCCC2)cc(OC)c1OC,19.2,
CSc1nc2ccccc2nc1N(C)S(=O)(=O)c1ccc(C)cc1,19.5,
COC1=C(N)C(=O)c2nc(-c3nc(C(=O)O)c(C)c(-c4ccc(OC)c(OC)c4O)c3N)ccc2C1=O,-20.5,
COc1cccc(CNC(=O)C(CC(C)C)NC(=O)c2ccccc2C)c1 (centres undefined),0,
CC(CCc1ccccc1)NC(=O)COC(=O)c1ccc(F)cc1 (centres undefined),2.46,
COC(=O)c1ccc2[nH]c3cccc(/C(=C/c4ccccc4)c4ccccc4)c3c2c1,4.92,
